Screening results (PubChem)
Only some compounds are listed: those with a hit (about 6.1% of all), similar ones and a draw of the others.
ERG Ets-DNA blk = ERG Ets/DNA interaction inhibition | P11308 | fluorescence polarization, His-ERG Ets domain / labelled DNA | Potency, µM (series often up to 76.9 µM), hits mostly inhibitors | hit rate 0.028% among 370,000 | AID 624246; active = well fitted inhibition curve with a large enough effect in the polarisation, with a control signal flat; inconclusive = small, poorly fitted or top-dose-only effect, or effect the other way, or a change in a side signal; inactive = no such curve, though single readings can be large or run the other way; the % refers to the polarisation;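 note: polarization taken with two DNA probes labelled with fluorescein and Texas red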
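His-tagged ERG Ets domain (1 uM in the protein solution; 300mM KCl, 50mM Tris-HCl, 1mM EDTA, 1mM DTT, pH 7.5) received compound, then a probe mix of 5 nM fluorescein-DNA and 100nM Texas-615-DNA. Fluorescence polarization was read for both dyes.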
D1 PAM = human D1 dopamine receptor positive modulation; HEK293 TREx D1 cells, calcium flux, dopamine EC20 potentiation; potentiation, % at 10 µM; hit rate 0.036% among 360,000; AID 504651; in the data active = potentiation above about 30%
Target sequence (P21728 whole entry, looked up): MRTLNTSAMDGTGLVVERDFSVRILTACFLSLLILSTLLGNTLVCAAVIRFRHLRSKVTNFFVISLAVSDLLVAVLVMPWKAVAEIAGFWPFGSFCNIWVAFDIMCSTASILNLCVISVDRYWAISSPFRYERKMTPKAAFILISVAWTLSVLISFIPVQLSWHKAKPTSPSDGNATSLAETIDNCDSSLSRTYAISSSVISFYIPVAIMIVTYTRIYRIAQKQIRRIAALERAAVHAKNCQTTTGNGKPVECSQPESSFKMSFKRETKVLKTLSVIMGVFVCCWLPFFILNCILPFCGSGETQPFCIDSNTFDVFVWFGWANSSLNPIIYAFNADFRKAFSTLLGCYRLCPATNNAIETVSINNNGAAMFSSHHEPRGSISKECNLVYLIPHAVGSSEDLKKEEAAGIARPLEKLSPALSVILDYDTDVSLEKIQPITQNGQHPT
D1 agonist = agonists of human D1 dopamine receptor. P21728. HEK293 T-REx D1 cells, calcium flux, agonist mode. activation, % at 2 µM. hit rate 1% among 360,000. AID 504660; in the data active = activation above about 30%
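Inducible HEK293 T-REx D1 cells, force-coupled to calcium signalling, were plated at 4000 cells/well with tetracycline and held overnight at 30 C. After no-wash calcium dye loading, compound-evoked calcium rise over 180 s flagged agonists.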
D3 ag = agonists of human D3 dopamine receptor; hit rate 0.58% among 410,000; max activation, %; P35462; D3R DiscoveRx beta-arrestin cells, luminescence, 90 min; AID 652048; in the data active = max activation above about 30%
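Agonist mode: compounds and dopamine controls were applied to plated cells for 90 min at 37 degrees C after an overnight attachment at 1500 cells/well. Luminescent read-out followed 30 - 60 minutes at room temperature with DiscoveRx detection reagent.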
D1 antag = human D1 dopamine receptor antagonism | P21728 | HEK293 TREx D1 cells, calcium flux, dopamine EC80; stronger effect = lower value | activity change, negative = inhibition, % at 10 µM | hit rate 3.2% among 360,000 | AID 504652; in the data active = activity change below about -30%
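After overnight tetracycline induction at 30 C, force-coupled D1 HEK293 cells took up a no-wash calcium dye at room temperature. Compounds were added and monitored 180 s, and the response to EC80 dopamine was then recorded.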
D3 antag = blocks the human D3 dopamine receptor; max response, negative = inhibition, %; AID 652054; P35462; D3R cells, DiscoveRx beta-arrestin luminescence, antagonist mode; stronger effect = lower value; hit rate 2.5% among 360,000; in the data active = max response below about -50%; inconclusive = no clear call, values can overlap the other calls
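Cells expressing the human receptor were seeded at 1500 cells/well, incubated overnight at 37 degrees C in 5% CO2, then exposed to library compounds with dopamine controls for 90 minutes at 37 degrees C before luminescent detection.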
Large screens that a line does not name were inactive.

CC1CCc2c(sc3ncnc(NCCN4CCOCC4)c23)C1 (stereo unspecified)	D3 antag -70.9
Cc1ccc(C(=O)CSc2nc(-c3ccccc3)ccc2C#N)cc1	D1 agonist 36
Cc1c(NC(=O)Cn2[nH]c(=O)c3ccccc3c2=O)c(=O)n(-c2ccccc2)n1C	D3 antag -52
COC(=O)c1cc(OC)c(OC)cc1NC(=S)Nc1cc(Cl)ccc1OC	none
COc1ccccc1/C=C/C(=O)OCCN1CCOCC1	none
O=C(Nc1ccncc1)Nc1ccc(F)c(Cl)c1	none
O=S(=O)(c1ccc(F)cc1)N1CCN(CCOc2ccccc2)CC1	D3 antag inconclusive (no result: D1 PAM, D1 agonist, D1 antag)
Cc1cc(NC(=O)CSc2nnc(NC(=O)C3CC(=O)N(c4ccccc4C)C3)s2)no1 (stereo unspecified)	none
COc1ccc(OC)c(NC(=O)N2CCCC(CNS(=O)(=O)c3cccs3)C2)c1 (stereo unspecified)	none
Cc1cccc(-n2c(N)cc(=O)nc2SCC(=O)Nc2nnc(C)s2)c1	none
Cc1ccccc1NC(=S)NC(=O)c1cc(-c2ccccc2)nc2ccccc12	none
O=C(CCCc1ccccc1)Nc1cccc([N+](=O)[O-])c1	D1 antag -37.3
CC(=O)N1c2ccc(S(=O)(=O)N3CCC(C(=O)N4CCN(c5cc(Cl)ccc5C)CC4)CC3)cc2CC1C (stereo unspecified)	D1 antag -33
CCc1c(C)[nH]c2c1C(=O)C(CN1CCOCC1)CC2 (stereo unspecified)	D3 antag -102 (no result: D1 PAM, D1 agonist, D1 antag)
CC(=O)Nc1cc(C(F)(F)F)ccc1Oc1cccc(Br)c1	D1 agonist 30
COC(=O)c1ccc2c(=O)n(CCCCCC(=O)N3CCN(c4ccccc4)CC3)c(=O)[nH]c2c1	D1 antag -36
COc1ccc(NC(=O)c2ccccc2NC(=O)c2ccco2)cc1	none
CC1CC(C)CN(CCCNC(=O)c2cc3c(=O)[nH]c4ccccc4c3n2C)C1 (stereo unspecified)	D3 antag -64
COc1cccc(N2C(=O)CC(N3CCC(c4nc5ccccc5[nH]4)CC3)C2=O)c1 (stereo unspecified)	none
CCC1CCCCN1CCCNC(=O)c1cc2c(=O)[nH]c3ccccc3c2n1C (stereo unspecified)	none
Cc1cccc(N2CCN(C(=O)NC3CCCCC3)CC2)c1C	D1 agonist 32.5, D1 antag -41.3
CN1C(=O)c2ccc(C(=O)NCc3ccc4c(c3)OCO4)cc2C1=O	D1 antag -34
Cc1cccc(C)c1NC(=O)c1ccc(-c2cc(F)ccc2F)o1	D3 antag -57 (no result: ERG Ets-DNA blk, D1 PAM, D1 agonist, D1 antag)
COc1ccccc1CNC(=O)/C=C/C(=O)O	none
O=C(Cn1ncc(Cl)c(Cl)c1=O)NCC1CCCCC1	none
COC(=O)CSc1nc(N2CCOCC2)c2c(c1C#N)CC(C)(C)OC2	none
CC(C)c1ccccc1OCCCCN1CCCCC1	D3 antag -103 (no result: D1 PAM, D1 agonist, D1 antag)
C=C(C)Cn1c2ccc(NC(=S)NCc3ccccc3F)cc2c(=O)n1C	D3 antag -52.0 (no result: ERG Ets-DNA blk, D1 PAM, D1 agonist, D1 antag)
CC(C)(CO)[C@@H](O)C(=O)NCCC(=O)NCCSSCCNC(=O)CCNC(=O)[C@H](O)C(C)(C)CO	none (no result: ERG Ets-DNA blk, D1 PAM, D1 agonist, D1 antag, D3 antag)
COc1ccc(CNC(=O)CN2C(=O)NC3(CCCCCC3)C2=O)cc1OC	ERG Ets-DNA blk inconclusive
Cc1nonc1OCC(C)(COc1nonc1C)NC(=O)c1ccc(Cl)cc1	none
CCCCNc1nc2ccccc2nc1Cl	none
O=C(NCCCN1CCCCC1)c1[nH]c2ccccc2c1Sc1ccc(Cl)cc1	none (no result: D3 antag)
O=C(C1CCCCCC1)N1CC[C@@H](N2CCC(O)CC2)[C@H](O)C1	none
COc1ccc(NC(=O)CSc2nc3ccccc3c(=O)n2CCCO)cn1	none
CCOc1ccc(-n2c(SCC(=O)NC(C)CC)nc3n[nH]c(C)c3c2=N)cc1 (stereo unspecified)	none
Cc1ccc(NC(=O)Cn2nnc(C(=O)Nc3ccc(C)c(C)c3)c2N)cc1	D3 antag -66
CCOc1ccccc1CN1CCN(CCCc2ccccc2)CC1CCO (stereo unspecified)	D3 antag -73
Cc1csc(NC(=O)c2cccc(C)c2C)n1	none
CCCc1nnc(NC(=O)c2nc(S(=O)(=O)Cc3ccc(C)cc3)ncc2Cl)s1	D3 antag -65
CC(=O)c1ccccc1OCCCN1CCCCC1	none
O=C(Nc1ccc2c(c1)OCO2)C1CCN(S(=O)(=O)c2cccc3cccnc23)CC1	none
O=C(CN1CCCCCC1)Nc1cccc([N+](=O)[O-])c1	D3 antag -82.6
Cc1ccc(N2CCN(Cc3nnc(-c4ccc5c(c4)OCO5)o3)CC2)c(C)c1	D1 antag -30 (no result: D3 antag)
CN(C)CCCN(C(=O)c1ccc2ccccc2c1)c1nc2cc3c(cc2s1)OCO3	D1 agonist 36
CCc1ccc(C(=O)C(C)OC(=O)CNS(=O)(=O)c2ccc(C)cc2)cc1 (stereo unspecified)	D1 agonist 32
COc1ccc(Cl)cc1NC(=O)CCNC(=O)Cn1ccc2ccccc2c1=O	none
O=S(=O)(c1cccs1)N1CCN(c2cccc(Cl)c2)CC1	none
C=CCn1c(CNC(=O)c2cccs2)nnc1SCc1ccc(Cl)cc1Cl	D1 agonist 60
O=C(/C=C/c1ccco1)NC(=S)NNC(=O)c1ccco1	D3 antag -84.3 (no result: ERG Ets-DNA blk)
COc1ccc(OC)c(S(=O)(=O)ON2C(=O)c3ccccc3C2=O)c1	D3 antag -97
O=C(O)c1ccc(-n2c(-c3ccc(Br)cc3)n[nH]c2=S)cc1	D3 antag -89
CCOC(=O)c1c(NC(=O)CSc2nnnn2-c2ccccc2)sc2c1CC(C)(C)NC2(C)C	none
COc1ccc(CCC(=O)Nc2c(C)n(C)n(-c3ccccc3)c2=O)cc1	D1 antag -38
Cc1ccc(NC(=S)N2CCN(S(C)(=O)=O)CC2)cc1C	none
CCOC(=O)c1c(NC(=O)CSc2nnc(-c3cccnc3)o2)sc(C(C)=O)c1C	D1 antag -34.7
COc1ccc(-c2cc(C(=O)N3CC4(C)CC3CC(C)(C)C4)no2)cc1 (stereo unspecified)	D1 antag -33
COc1cccc(NC(=O)CSc2nc3ccccc3c(=O)n2CCCC(=O)N2CCCC2)c1	none
CN(Cc1ccco1)C(=O)c1ccc(N2CCCC2=O)cc1	none
CC(C)NC(=O)[C@]1(C)CCC[C@@]2(C)C3CC[C@@]4(C)C[C@]3(CCC21)CC4=O (stereo partly specified)	none (no result: D1 antag)
CC(C)CN1CCC(Oc2cccc(C(=O)NCCc3ccccc3)c2)CC1	D1 antag -38
